Compound activity (PubChem)
ROCK2 inh: inhibitors of human ROCK2 kinase, primary screen, biochemical, high-throughput, luminescence; Rho-associated protein kinase 2 (Homo sapiens), O75116; purified ROCK2, Kinase-Glo ATP depletion luminescence; inhibition, % at 6 µM; 60,000 compounds, 0.35% hits; AID 604, 2007;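 active means inhibition above the screen-wide mean inhibition plus 3 SD, cut at about 18% in these data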
Target sequence (O75116 whole entry, looked up): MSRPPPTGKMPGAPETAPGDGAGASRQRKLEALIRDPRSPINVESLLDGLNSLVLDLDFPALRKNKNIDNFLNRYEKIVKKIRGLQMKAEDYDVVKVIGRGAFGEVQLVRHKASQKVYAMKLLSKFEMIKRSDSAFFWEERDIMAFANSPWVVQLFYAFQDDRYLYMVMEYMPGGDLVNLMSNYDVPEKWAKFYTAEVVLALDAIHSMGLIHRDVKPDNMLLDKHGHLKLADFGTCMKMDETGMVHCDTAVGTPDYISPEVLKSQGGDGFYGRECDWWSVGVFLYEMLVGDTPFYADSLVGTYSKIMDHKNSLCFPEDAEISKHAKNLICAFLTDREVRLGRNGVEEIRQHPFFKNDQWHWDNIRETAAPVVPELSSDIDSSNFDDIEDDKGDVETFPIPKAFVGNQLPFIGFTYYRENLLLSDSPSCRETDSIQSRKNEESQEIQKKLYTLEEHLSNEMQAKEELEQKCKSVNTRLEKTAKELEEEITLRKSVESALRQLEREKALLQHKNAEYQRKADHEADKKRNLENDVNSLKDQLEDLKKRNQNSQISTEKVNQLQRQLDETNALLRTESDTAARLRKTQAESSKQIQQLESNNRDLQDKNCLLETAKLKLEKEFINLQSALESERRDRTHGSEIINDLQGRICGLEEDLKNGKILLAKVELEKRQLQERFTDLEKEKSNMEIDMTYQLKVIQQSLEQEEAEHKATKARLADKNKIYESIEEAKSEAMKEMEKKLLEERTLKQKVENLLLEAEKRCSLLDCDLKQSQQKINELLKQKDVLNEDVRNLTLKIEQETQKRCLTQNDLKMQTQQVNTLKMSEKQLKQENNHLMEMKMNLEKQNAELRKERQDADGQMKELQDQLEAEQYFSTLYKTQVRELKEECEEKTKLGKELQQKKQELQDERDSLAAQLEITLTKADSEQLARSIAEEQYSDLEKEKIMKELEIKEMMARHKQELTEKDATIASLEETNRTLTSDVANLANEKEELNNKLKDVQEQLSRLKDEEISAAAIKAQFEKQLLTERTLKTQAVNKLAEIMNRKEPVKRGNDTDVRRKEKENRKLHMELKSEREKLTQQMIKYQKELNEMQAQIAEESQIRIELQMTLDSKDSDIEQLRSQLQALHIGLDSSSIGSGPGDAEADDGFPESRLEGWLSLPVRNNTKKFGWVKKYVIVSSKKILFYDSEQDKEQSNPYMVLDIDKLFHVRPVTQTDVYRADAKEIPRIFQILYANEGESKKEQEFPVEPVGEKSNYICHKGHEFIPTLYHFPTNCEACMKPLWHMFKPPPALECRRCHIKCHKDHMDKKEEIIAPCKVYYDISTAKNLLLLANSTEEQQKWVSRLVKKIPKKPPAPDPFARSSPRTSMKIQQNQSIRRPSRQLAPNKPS
D1 allo mod: D1 CRE-luciferase signal change, two-sided – cell-based, HEK293 D1, dopamine EC30, D1 allosteric modulator project, primary screen; D(1A) dopamine receptor (Homo sapiens), P21728; dopamine EC30 potentiation; actives deviate in either direction; B-score at 10 µM; 58,000 compounds, 5.9% hits;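 active means luminescence count or its row- and column-corrected plate score outside the 99.7% band of the plate's sample wells, on either side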
DAT uptake mod: changed hDAT dopamine uptake under cocaine IC80, either direction, primary screen, cocaine antagonist project, cell-based, LLC-PK1 hDAT, [14C]-dopamine uptake, MLSMR. Sodium-dependent dopamine transporter (Homo sapiens), Q01959. LLC-PK1 hDAT cells, [14C]-dopamine uptake with cocaine IC80; actives deviate in either direction. B-score at 10 µM. 110,000 compounds, 1.3% hits. AID 449768, 2010;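 active means Z score or B-score, a plate-position-corrected score, falls beyond the plate's 99.7% confidence bounds, in either direction; inactive means both scores lie inside the 99.7% bounds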
PKA inh: inhibitors of human PKA kinase activity, primary screen, biochemical, ATP-depletion luminescence, Kemptide substrate; PKA Kemptide phosphorylation, Kinase-Glo ATP luminescence; inhibition, % at 6 µM; 65,000 compounds, 0.1% hits; AID 524, 2006;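 active means inhibition above the screen-wide mean inhibition plus 3 SD, cut at about 21% in these data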
D1 mod confirm: D1 receptor positive allosteric modulators, retest, confirmation, cell-based, HEK293 D1, CRE-luciferase, duplicate | shares compounds with D1 allo mod | dopamine EC30 potentiation; active compounds read high | luminescence at 10 µM | 2,200 compounds, 88% hits | AID 642, 2007;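 active means luminescence in either of two replicates above the same-plate mean plus 3 SD of the low-dose dopamine control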
D1 ag no DA: D1 receptor agonism without dopamine, confirmation, mechanism study for D1 allosteric modulator project, cell-based, HEK293 D1, CRE-luciferase, secondary assay 1. 1,900 compounds, 0.8% hits. luminescence, no dopamine; active compounds read high. shares compounds with D1 allo mod. luminescence at 10 µM; in the data active means luminescence above about 3900
Isoprot counter: counter-screen for D1 modulators: isoproterenol response in HEK293 cells. HEK293 D1 CRE-luciferase, isoproterenol EC30 counter-screen. calls only at 10 µM. AID 647. shares compounds with D1 allo mod. 2,200 compounds, 63% hits;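 active means luminescence in either replicate above plate mean of wells with a partly effective reference agonist dose plus 3 SD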;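 further: isoproterenol raises cAMP through native beta-adrenoceptor Gs so signal bypasses D1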
Each line names hits and unclear results; the compound was inactive in the other large screens (follow-up assays come after a bar, where shown). The full list was thinned out, with hits kept by preference.

CCSc1nc(N)c(C#N)c(-c2ccco2)c1C#N	none (no result: ROCK2 inh, D1 allo mod, PKA inh)
CC(=O)Nc1ccc(NC(=O)C(C)n2nc([N+](=O)[O-])c(Br)c2C)cc1 (stereo not given)	none (no result: ROCK2 inh, D1 allo mod, PKA inh)
CCNc1nc(NC(C)(C)C)nc(N2CCCC2)n1	none (no result: ROCK2 inh, D1 allo mod, PKA inh)
CC(=O)Nc1nc(CC(C)C)cc2c1c(=O)oc1ccccc12	none
COc1ccccc1-c1nc(C#N)c(NCc2ccc(F)cc2)o1	none
COc1ccc(S(=O)(=O)N2CCOCC2)cc1C(C)C	none
COc1ccccc1C1c2c(oc3ccc(Cl)cc3c2=O)C(=O)N1c1cc(C)on1 (stereo not given)	none (no result: DAT uptake mod)
CCOC(=O)c1cn(-c2ccccc2)nc1-c1ccncc1	D1 allo mod 13 | D1 mod confirm 20136 | D1 ag no DA inactive | Isoprot counter active
CCCc1nc2ccccc2c2nc(N)nn12	D1 allo mod 27 | D1 mod confirm 19312 | D1 ag no DA inactive | Isoprot counter active
CC1CCN(c2nc3c(c(=O)[nH]c(=O)n3C)n2Cc2ccccc2)CC1	D1 allo mod 7.9 | D1 mod confirm 16032 | D1 ag no DA inactive | Isoprot counter active
CCOC(=O)/C=C1\NC(C)(C)Cc2cc(OC)c(O)cc21	D1 allo mod 4 | D1 mod confirm 8420 | D1 ag no DA inactive | Isoprot counter inactive
CC(C)CCn1c(N2CCN(c3cccc(Cl)c3)CC2)nc2c1c(=O)[nH]c(=O)n2C	D1 allo mod 15 | D1 mod confirm 18092 | D1 ag no DA inactive | Isoprot counter active
CCC(C)c1cc(S(=O)(=O)N2CCOCC2)ccc1OC (stereo not given)	D1 allo mod 9.5 | D1 mod confirm 11376 | Isoprot counter active
CCOC(=O)Cc1csc(NC(=O)CCCCCN2C(=O)c3cccc4cccc(c34)C2=O)n1	none (no result: ROCK2 inh, D1 allo mod, PKA inh)
C[C@@]1([C@@H](NC(=O)c2cccs2)c2ccc(-c3ccccc3)cc2)C[C@H]1C1CCCCC1	none (no result: ROCK2 inh, D1 allo mod, PKA inh)
O=S(=O)(Nc1ccc(-c2cn3ccsc3n2)cc1)c1ccc2c(c1)OCCO2	none (no result: D1 allo mod)
COC(=O)C1=C(CSc2nncn2C)NC(=O)NC1c1ccc(F)cc1 (stereo not given)	none (no result: ROCK2 inh, D1 allo mod, PKA inh)
CCOC(=O)C1CCCCN1Cc1cc(Cl)ccc1O (stereo not given)	D1 allo mod 4 (no result: ROCK2 inh, PKA inh) | D1 mod confirm 8896 | Isoprot counter active
COc1ccc(N(CC(=O)NC2CCCC2)C(=O)Cn2nnc(-c3ccc(C)cc3)n2)cc1OC	none (no result: D1 allo mod)
Cc1ccc(C(=O)N/C(=C\c2ccco2)C(=O)NCCCn2ccnc2)cc1C	none (no result: ROCK2 inh, D1 allo mod, PKA inh)
O=C(/C=C/c1ccc([N+](=O)[O-])cc1)NCC1CCCO1 (stereo not given)	none (no result: ROCK2 inh, D1 allo mod, PKA inh)
COc1cc2c(cc1OC)/C(=C/C(=O)N1CCOCC1)NC(C)(C)C2	D1 allo mod 10 | D1 mod confirm 18680 | D1 ag no DA inactive | Isoprot counter active
CCNc1nc(Oc2ccc(=O)n(-c3ccccc3)n2)nc(N2CCOCC2)n1	D1 allo mod 10 | D1 mod confirm 18936 | D1 ag no DA inactive | Isoprot counter active
COc1cc(O)c(C(CCN2CCCC(C)C2)c2ccc3c(c2)OCO3)c(OC)c1 (stereo not given)	none (no result: ROCK2 inh, D1 allo mod, PKA inh)
Cc1nc2ccc(CCO)cc2s1	D1 allo mod 6.4 | D1 mod confirm 7448 | D1 ag no DA inactive | Isoprot counter inactive
Cc1cc(C)n(-c2nc3ccccc3c(=O)n2OCC(=O)Nc2c(C)cccc2C)n1	none
N#Cc1nc(-c2cccs2)oc1NCc1ccccc1Cl	none (no result: D1 allo mod, DAT uptake mod)
CCOc1ccc(NC2=NC(C(=O)NCc3ccccc3)CC(=O)N2)cc1 (stereo not given)	none
Cc1cc(F)ccc1S(=O)(=O)Nc1c(C)n(C)n(-c2ccccc2)c1=O	D1 allo mod 5 | D1 mod confirm inactive | D1 ag no DA inactive | Isoprot counter inactive
CCOC(=O)c1oc2ccccc2c1NC(=O)Cc1cccs1	none
O=C(C1=C[C@H](C2CCCCC2)C[C@H](OCCCCO)O1)N1CCN(Cc2ccccc2)CC1	none (no result: ROCK2 inh, D1 allo mod, PKA inh)
Nc1nc(CSc2ccccn2)nc(Nc2ccccc2)n1	D1 allo mod 3.6 (no result: ROCK2 inh) | D1 mod confirm 10684 | Isoprot counter active
FC(F)(F)c1ccc(CN2CCCCCC2)cc1	none (no result: ROCK2 inh, D1 allo mod, PKA inh)
CC1(c2nnc(-c3cccc(Cl)c3)o2)CC(c2cccnc2)=NO1 (stereo not given)	none (no result: ROCK2 inh, D1 allo mod, PKA inh)
COc1ccc(Cc2nnc(NC(=O)c3c(-c4ccccc4)noc3C)s2)cc1	D1 allo mod 3.3 | D1 mod confirm 6196 | D1 ag no DA inactive | Isoprot counter inactive
CCOc1ccc(-c2[nH]ncc2-c2ccc(OC)c(OC)c2)c(O)c1	D1 allo mod 5.2 | D1 mod confirm 13188 | D1 ag no DA inactive | Isoprot counter active
COC(=O)c1c(-c2ccc(F)cc2)csc1NC(=O)c1ccco1	D1 allo mod 3.3 (no result: ROCK2 inh, PKA inh) | D1 mod confirm 8568 | D1 ag no DA inactive | Isoprot counter inactive
CCN(CC(=O)NC1CCCCCC1)S(=O)(=O)c1ccccc1	D1 allo mod 6.7 | D1 mod confirm inactive | D1 ag no DA inactive | Isoprot counter inactive
CC1Oc2ccccc2N(Cc2ccccc2Cl)C1=O (stereo not given)	none (no result: D1 allo mod)
CSC1=NC(NCCCO)c2c(sc3c2CC(C)(C)OC3)N1 (stereo not given)	D1 allo mod 3.9 | D1 mod confirm 11400 | D1 ag no DA inactive | Isoprot counter inactive
Cc1cc(C)nc(SCc2nnc(SCC(=O)Nc3nc(-c4ccccc4)cs3)n2C)n1	none (no result: ROCK2 inh, D1 allo mod, PKA inh)
CCCCc1cc2c(c(NC(C)=O)n1)c(=O)oc1ccccc12	D1 allo mod 15 | D1 mod confirm 14552 | D1 ag no DA inactive | Isoprot counter active
O=C(O)c1ccc2c(c1)ncn2C1CCCCC1	none (no result: ROCK2 inh, D1 allo mod, PKA inh)
CCCn1nnc(NC(=S)NC(=O)CC)n1	none (no result: ROCK2 inh, D1 allo mod, PKA inh)
COCC(C)NC(=O)C1CC(c2cccc(Br)c2)=NO1 (stereo not given)	none
CNCC(O)Cn1c(C(F)(F)F)nc2ccccc21 (stereo not given)	none (no result: ROCK2 inh, D1 allo mod, PKA inh)
CCOCC(=O)Nc1c(C(=O)OCC)oc2ccccc12	D1 allo mod 8.8 | D1 mod confirm 17016 | D1 ag no DA inactive | Isoprot counter active
O=C(CCNS(=O)(=O)c1ccc2c(c1)CCC(=O)N2)NCc1ccc2c(c1)OCO2	D1 allo mod 2.9 | D1 mod confirm 6928 | D1 ag no DA inactive | Isoprot counter inactive
CCCCn1c(NCCC)nc2c1c(=O)[nH]c(=O)n2C	D1 allo mod 5.9 | D1 mod confirm 9640 | D1 ag no DA inactive | Isoprot counter inactive
